The source of these data is PubChem BioAssay (NCI).

SMILES strings stand for the structures. This is part of a sample that, as a whole, favours compounds with a hit. Of some 83,000 tested, about 20% had one in any assay.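 Compound tested at a single concentration for 48 hours in 96-well plates; a percent growth value below 10 was scored as active.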 A number with no mark means an inactive call. The source made the active and inactive calls.

Some test systems named below: DU-145 prostate; K-562 leukemia; MALME-3M melanoma; MDA-MB-231 breast; RXF 393 renal; SF-268 CNS; SF-295 CNS; SF-539 CNS; UACC-257 melanoma; M14 melanoma; HCT-15 colon; HT29 colon; SNB-75 CNS; U251 CNS; PC-3 prostate; SK-MEL-5 melanoma; UACC-62 melanoma; LOX IMVI melanoma; SK-MEL-28 melanoma.
What all share (test): NCI-60 one-dose screen, 48 h (100 = growth as untreated, 0 = no growth, -100 = all killed)
Conditions in all cases: 10 µM unless noted

On to `COc1cc(-c2nc3ccccc3s2)ccc1NC(=O)COc1ccc(Cl)cc1`, for which the growth in the assay on DU-145 prostate was 82.1%; in the assay on K-562 leukemia, 74.9%; in the assay on MALME-3M melanoma it was 48.3%; in the assay on MDA-MB-231 breast, 45.9%; in the assay with RXF 393 renal it was 66.3%; with SF-268 CNS it was 29.4%. The growth is 29% in the assay with SF-295 CNS; 26.7% with SF-539 CNS; 85.3% in the assay on UACC-257 melanoma; 60% in the assay with M14 melanoma; 85.8% with HCT-15 colon; 34.9% in the assay with HT29 colon. The growth with SNB-75 CNS was 21.3%; with U251 CNS it was 41.9%; in the assay on PC-3 prostate, 49.8%; in the assay with SK-MEL-5 melanoma it was 73.7%; with UACC-62 melanoma it was 36.1%; in the assay with LOX IMVI melanoma, 64.7%. In addition, the growth in the assay on SK-MEL-28 melanoma is 58.6%.

As to `O=C1C[C@H](Sc2nc(-c3ccc(F)cc3)cc(C(F)(F)F)n2)[C@H]2CO[C@@H]1O2`, the growth in the assay with DU-145 prostate is 89.9%; in the assay on K-562 leukemia, 53.3%; in the assay on MALME-3M melanoma, 89.1%; in the assay with MDA-MB-231 breast it was 96.2%; in the assay with RXF 393 renal, 96.6%; with SF-268 CNS, 101%. The growth in the assay with SF-295 CNS was 109%; with SF-539 CNS, 103%; in the assay with UACC-257 melanoma it was 104%; in the assay with M14 melanoma it was 97.8%; in the assay with HCT-15 colon, 63.1%; with HT29 colon it was 75.5%. Moreover, the growth with SNB-75 CNS is 98.3%; in the assay on U251 CNS it was 98.9%; with PC-3 prostate it was 96.2%; in the assay with SK-MEL-5 melanoma, 97.5%; in the assay with UACC-62 melanoma it was 98.2%; with LOX IMVI melanoma, 34.8%. Further, the growth with SK-MEL-28 melanoma is 105%.

With `CCCCCn1cnc2c(=S)nc[nH]c21`, the growth in the assay on DU-145 prostate is 124%; in the assay on K-562 leukemia, 97.9%; in the assay with MALME-3M melanoma it was 111%; in the assay on MDA-MB-231 breast, 131%; in the assay on RXF 393 renal, 160%; with SF-268 CNS, 124%. Moreover, the growth is 119% with SF-295 CNS; 91% with SF-539 CNS; 131% with UACC-257 melanoma; 120% in the assay on M14 melanoma; 107% in the assay on HCT-15 colon; 114% in the assay with HT29 colon. Also, the growth in the assay with SNB-75 CNS is 90.2%; in the assay with U251 CNS, 110%; with PC-3 prostate it was 98%; in the assay with SK-MEL-5 melanoma, 93.5%; with UACC-62 melanoma, 109%; with LOX IMVI melanoma it was 107%. For the same compound, in the assay on SK-MEL-28 melanoma, the growth was 106%.

As for `O=C(COc1cccc(/C=C2/Oc3ccccc3C2=O)c1)Nc1nccs1`, the growth with DU-145 prostate was 104%; in the assay with K-562 leukemia, 43.3%; in the assay with MALME-3M melanoma, -71% (active); with MDA-MB-231 breast it was 66.1%; in the assay with RXF 393 renal it was 2.9% (active); in the assay with SF-268 CNS, 30.3%. Moreover, the growth in the assay with SF-295 CNS is 203%; in the assay on SF-539 CNS, 64.7%; in the assay on UACC-257 melanoma, 89.4%; with M14 melanoma, 99.7%; in the assay with HCT-15 colon, 81.7%; in the assay on HT29 colon it was 84.2%. In addition, the growth was 84.8% with SNB-75 CNS; 89.4% with U251 CNS; 14.6% in the assay with PC-3 prostate; 78.8% with SK-MEL-5 melanoma; 82.9% with UACC-62 melanoma; 65.4% with LOX IMVI melanoma. Also, the growth with SK-MEL-28 melanoma is 124%.

Consider `CCc1ccc(C(c2ccc(CC)cc2)C(Cl)(Cl)CCl)cc1`, for which the growth in the assay with DU-145 prostate is 110%; in the assay on K-562 leukemia, 106%; in the assay on MALME-3M melanoma it was 96.6%; in the assay with MDA-MB-231 breast, 88.7%; in the assay on RXF 393 renal, 131%; in the assay with SF-268 CNS, 93.7%. The growth with SF-295 CNS was 105%; in the assay with SF-539 CNS, 96.3%; in the assay on UACC-257 melanoma, 110%; in the assay with M14 melanoma, 100%; in the assay on HCT-15 colon, 89.7%; with HT29 colon, 76.8%. Besides, the growth in the assay on SNB-75 CNS is 80.6%; in the assay on U251 CNS it was 89%; in the assay on PC-3 prostate it was 80.5%; in the assay on SK-MEL-5 melanoma, 90%; in the assay on UACC-62 melanoma, 88.2%; in the assay with LOX IMVI melanoma, 93.6%. Besides, in the assay with SK-MEL-28 melanoma, the growth was 92.4%.

As for `CCN(CC)Cc1cc(Nc2c3ccc(Cl)cc3nc3c(C)cccc23)ccc1O`, the growth in the assay with DU-145 prostate was 2.09% (active); in the assay with K-562 leukemia, -31% (active); in the assay with MALME-3M melanoma, -87% (active); with MDA-MB-231 breast, -48.6% (active); with RXF 393 renal, -74.3% (active); with SF-268 CNS, -79.8% (active). Further, the growth in the assay on SF-295 CNS was -43.6% (active); with SF-539 CNS, -96.5% (active); with UACC-257 melanoma, -85.2% (active); in the assay with M14 melanoma, -88.5% (active); in the assay on HCT-15 colon it was -45.8% (active); in the assay on HT29 colon it was -41.8% (active). For the same compound, the growth is -99.4% (active) in the assay with SNB-75 CNS; -62.4% (active) with U251 CNS; -48.9% (active) in the assay with PC-3 prostate; -96.5% (active) in the assay on SK-MEL-5 melanoma; -79.3% (active) with UACC-62 melanoma; -84.9% (active) with LOX IMVI melanoma. Further, the growth with SK-MEL-28 melanoma is -65.5% (active).

For the compound `Nc1nc(SCc2ccccc2)c2ncn(C3CCCC3)c2n1`, the growth in the assay on DU-145 prostate was 101%; in the assay with K-562 leukemia, 104%; in the assay on MALME-3M melanoma, 121%; with MDA-MB-231 breast, 106%; with RXF 393 renal, 99.5%; in the assay on SF-268 CNS, 121%. The growth was 101% with SF-295 CNS; 91.2% with SF-539 CNS; 129% in the assay with UACC-257 melanoma; 129% with M14 melanoma; -58.9% (active) in the assay with HCT-15 colon; 114% with HT29 colon. For the same compound, the growth in the assay with SNB-75 CNS was 126%; in the assay on U251 CNS, -25.9% (active); in the assay on PC-3 prostate it was 83.2%; in the assay on SK-MEL-5 melanoma, 94%; in the assay on UACC-62 melanoma, 81.4%; in the assay with LOX IMVI melanoma, 3.63% (active). In addition, in the assay on SK-MEL-28 melanoma, the growth is 141%.

`CC(=O)Nc1ccc2c(c1)c(NC(C)=O)nn2C(=O)Nc1ccc(Cc2ccccc2)cc1`: the growth in the assay on DU-145 prostate was 83%; in the assay on K-562 leukemia it was 18.2%; in the assay with MALME-3M melanoma it was 86.5%; in the assay on MDA-MB-231 breast it was 69.9%; in the assay with RXF 393 renal it was 92.6%; in the assay on SF-268 CNS it was 46.6%. Besides, the growth with SF-295 CNS was 54%; with SF-539 CNS it was 80.9%; in the assay with UACC-257 melanoma, 87.2%; in the assay on M14 melanoma, 63%; with HCT-15 colon, 78.8%; in the assay with HT29 colon, 89.1%. The growth with SNB-75 CNS is 106%; in the assay on U251 CNS, 69.5%; with PC-3 prostate, 63.5%; in the assay on SK-MEL-5 melanoma, 109%; with UACC-62 melanoma, 20%; in the assay on LOX IMVI melanoma, 53.6%. The growth in the assay with SK-MEL-28 melanoma was 141%.
